# Over roughly 25,000 sequences, “ln(normalized median fluorescence intensity)” has its median near 9.3; the highest 2% begin near 10. For the sample, the highest values were picked, then their nearest neighbours and some sequences at random.
# System: PF3D7_0420300 AP2 domain 1 (GST-tagged)
# Experiment: gcPBM binding intensity (ln(normalized median fluorescence intensity)); higher = stronger DNA binding
# Outline: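 Binding of GST-tagged P. falciparum DNA-binding domains, expressed in E. coli and used at about 25 μg on average, was carried out for 1 h in 1× PBS containing 1% milk, 0.2 mg/ml BSA, 0.5% salmon testes DNA and 0.03% Triton X-100. The target was an Agilent 4 × 180k array of primer-extended double-stranded 36-bp intergenic genomic probes plus negative controls, read with Alexa488 anti-GST antibody at 488 nm. Binding intensity is the highest Masliner-normalised natural-log median intensity across replicate spots of either probe orientation.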
row,Sequence,gcPBM binding intensity (ln)
1,AAAAAATATATATATATATATATGTAATATTTTTTT [XGTACX_negctrl_site439],9.07
2,TTCGGAAAAATTAAAGCACACAAAAAAAAATAAAAA [CACACA_site8296],9.45
3,ATATATGCATATATATGTACATATATATATATATAT [XGTACX_site7403],9.22
4,GGGAAATATTGAAACACACACGAACGCACGTATTTC [CACACA_site6258],9.54
5,AAAATACACGCATACACACACACACGCGCACATATA [CACACA_site6448],10.3
6,ATATAAATAATATAAATACACACTAAAAAAAATATA [CACACA_site542],9.69
7,ATAATTATATTTTATTCACACATCGTTATATAGTAA [CACACA_site4743],9.31
8,TTAATTTTTAGAAGAACACACACATATATATTATGA [CACACA_site7969],9.59
9,AAACTTGTAAGAAACACACACACACCCATATATATA [CACACA_site797],10.1
10,AATAGAAAAAAAAAATGTACACATATAAAAGCATAT [XGTACX_site6306],9.77
11,CCACTGTATGAATGCACACATTCATAGAATTGCTAT [CACACA_site2676],9.24
12,TCAAATTTAATCATAACACACATTCACATATGAATT [CACACA_site3199],9.16
13,TATATATATATATATGCATGTACATATATTTGTTAT [TGCATGCA_site379],9.57
14,TGCTTATATCTTATAATATTTATACATCATAATAAG [CACACA_negctrl_site629],9.17
15,CTGTCTGCAGATATGGTGCATTTGTAAGATCTTACA [GTGCAC_site9870],9.13
16,TATAAAAAATAATACACACACATGGCGACAAAATAA [CACACA_site2420],10.2
17,TGGAAAAATAGGCACACACACATATATACATATATA [CACACA_site1297],10
18,TTACATTATATACATACACACCCACCCACAAAAAAA [CACACA_site8187],10.1
19,TATACACATAGACACACACACATACACGCACATACA [CACACA_site6908],10.1
20,TATATACACATATATAAACACACAAAAAAAAAAAAA [CACACA_site8626],9.6
21,CTTACCAAAAAACACACACACACAAAATATATAAAT [CACACA_site1870],10.3
22,AGCCATTAATTCTCTACACACCTTTATGTTATTTAG [CACACA_site3635],9.71
23,AAAAGAAAAAGAAAAACACACATAAATATAAATATA [CACACA_site1879],9.59

row,Sequence,gcPBM binding intensity (ln)
1,AACAGACAGAAACACACACACATATATATATATATA [CACACA_site3394],9.81
2,TATATACACCCACATACACACAAATAAAAAAACACC [CACACA_site3414],9.98
3,TATATAAAAAATTCAATACACACCATATATAAATAT [CACACA_site3987],9.66
4,GATAATTACGGACACACACACACACGCACAACTAAA [CACACA_site7254],10.3
5,AAGCATACATCAAGCACACACACACCCACACCCACA [CACACA_site372],10.1
6,TTTTAAATAAAAAAATTAAATTAAAATATATAAAAA [XGTACX_negctrl_site490],8.82
7,CATGTGTTCTATATTTATGTCTAACTTTTTAATTAA [CACACA_negctrl_site904],9.43
8,CGTATATATATATACACACACATATATATATGTAAA [CACACA_site195],9.69
9,AAAAAAAAAAAAAAGGTGCAAATAAATTAACCTTAT,9.16
10,ATGTGATGTTATATATGTACTTATTTTTTAATAAGG [XGTACX_site1786],9.25
11,TATACATACATACATACACACACACCGATATATATA [CACACA_site7896],10.1
12,TAGTAGTTATCACTAACATGCAATAATATTATTTAA [TGCATGCA_site161],9.08
13,CCCATGCATTTTTGCACACACATATATTTATAAATA [CACACA_site6785],9.58
14,AATATATATAAATAAACACACACAAATATAATAAAA [CACACA_site9176],10.2
15,AGCTAATATATCTTATATTCATATAAAAAAATATAT [CACACA_negctrl_site1786],8.94
16,TATGCAAGGAACCACACACACACACGGAAATGTATA [CACACA_site6490],10.2
17,ACCACCATATAACATACATGCATCTTTTTTCCCTTC [TGCATGCA_site583],9.79
18,TTAATTAAATATTATACACACAAAAAAATAATTTTA [CACACA_site96],9.27
19,CATACACCCCAACACACACACACACCCATATATAAT [CACACA_site8097],10.4
20,AGATTTAAATATCATACACACTTTATATATAATACA [CACACA_site4688],9.35
21,ATTTCTCTATCGTAATGTACAAAAAAAAGGAAAAAA [XGTACX_site1323],9
22,ATTACATTAATAAGAGTGCATTATATAAGTTTTATG,9.2
23,ATATCATTTTCCTGCACACATAAATTTATATAATAT [CACACA_site1048],9.76

row,Sequence,gcPBM binding intensity (ln)
1,TTTGTGATATTATATTGTACCCTATATTTATTATAA [XGTACX_site4240],9.56
2,ATTTACATAATAAAATGTACATTTATAAATATTATA [XGTACX_site1901],9.13
3,TACATACACAGACACACACACATATATATATATATA [CACACA_site3557],9.89
4,TACAGATAAAAGTACACACACACACCGATATATATA [CACACA_site4675],10.2
5,GGCCCAACTTCTTCTGACGAAAACGTAAATTGTGTG [XGTACX_negctrl_site533],9.22
6,AACACATACAAACACACACACAAAAAAAAAAAAAAA [CACACA_site393],9.78
7,ATAAATAAATAAATAAATAAATATACATATACATAT [CACACA_negctrl_site205],9.39
8,AATATATACATATATACACACACATATATATATATA [CACACA_site8907],9.75
9,CACAGACACGGACACACACACACACCCACATATATA [CACACA_site4355],10.3
10,TATAATCATAAATACACACACATATATATATATATA [CACACA_site5224],9.54
11,TATATATACATATACACACACACACCCATATATATA [CACACA_site2246],10.2
12,CACATACATATATACACACACAAAATAATAAAATAA [CACACA_site2308],10
13,AAAGAAAATTAAAAAGAACACACAAATATATATATA [CACACA_site9196],9.67
14,ATAATTACAAAATAAACACACATATAGATTTATATG [CACACA_site6343],9.6
15,GGCATACACAGACACACACACACACCCACATATATA [CACACA_site591],10.3
16,ATAAAATTTATATAAGCACACAAATATATATTTATA [CACACA_site9083],9.29
17,AATTAATGGAAACAAGTCAAATGATCTTTATGCATA [TGCATGCA_negctrl_site540],9.13
18,ATATTCATGTTGATATGTACTTATTCTATATTGAAT [XGTACX_site8347],9.28
19,AAAGTTTTAAGAAAATGTACATAAGTATACATATAT [XGTACX_site1293],9.18
20,AATATTTATTTTATATGTACATAATTTATTTTTAAT [XGTACX_site776],9.26
21,TTCATTCATTTTATTACACACAAAAAAAAAAAAAAA [CACACA_site3680],9.07
22,AATAATAGAAGCACCCACCCACCACCACCCACACAT [CACACA_negctrl_site1033],11.1
23,AAAAAAAAAAAACACACACACAAATACAAATACATA [CACACA_site415],10.2

row,Sequence,gcPBM binding intensity (ln)
1,CAAATAAATATTAAAAGTACACACAGATACACTAAT [XGTACX_site3749],9.88
2,ACCTTTGATATATACACACACATAAAAAAAATATAT [CACACA_site6952],9.93
3,CCATTTTTTTTATACGCACACGTCATACTTTTAAAA [CACACA_site4988],9.46
4,ATATCTTATGTTATCACACACACACGCACAAAACAG [CACACA_site6800],10.2
5,AAAAAAAAAAAAAAAACACACAGAAATATATATATA [CACACA_site4611],9.55
6,TATATATATTTATGCACACAAAATATATTATATAAT [CACACA_site5955],9.27
7,CACCCACCCAGACACACACACACAAAAAAAAAAAGA [CACACA_site499],10.1
8,CATACACGCGGACACACACACACACGCATATATAAC [CACACA_site6427],10.4
9,AAATATTAGTAACACAGACACACAAAAAAAAAAAAA [CACACA_site2175],9.5
10,ATCATATGTATGCATACACACAAAAAGTTATTTATA [CACACA_site6325],9.37
11,AAAACACTTATGGATTGTACAATAAAAATTATATTA [XGTACX_site7042],9.26
12,TAAATATATAAATACACACAAACATACATATATATA [CACACA_site4050],9.88
13,ATCAAAAGAAAACACACACACATACAGATATATATA [CACACA_site5974],10.2
14,CAAAAAAAATTATACACACACACACCGATATATATA [CACACA_site4719],10.2
15,TATATTGAAAATAAAACATGCAATCACTCATACATA [TGCATGCA_site248],9.36
16,TATATATATATTTATACACACACATATATTTATATA [CACACA_site8054],9.59
17,AAAAAAAAAAGACACACACACATATTTATTTATATA [CACACA_site6484],9.93
18,AAAGGAGGGAATTTTTCTAGGTGTGGAGTGCTACTC [XGTACX_negctrl_site63],9.44
19,TATGAAGAAAAGAATTGTACGATGTTTATTTTGTAT [XGTACX_site8614],9.22
20,TATACACATATATAAACACACAAAAAAAAAAAAAAA [CACACA_site7041],9.38
21,AAAATAAAATAAAATACACACATACATACATACAAA [CACACA_site5366],9.95
22,CGCGCACCCAGACACACACACACACCCATATATATA [CACACA_site2203],10.2

# — the supplement of paper PMC11417369
